Bioassay records as filed in PubChem.
Pf apPOL block: Pf-apPOL DNA polymerase inhibition | AID 1794808 | 210,000 tested, 0.25% active | inhibition, % at 10 µM | Recombinant Pf-apPOL, molecular beacon fluorescence, 1.5 h
mHTT-CaM PPI inh: mHTT-calmodulin interaction abrogation; inhibition, % at 15 µM; AID 1671202; AlphaScreen His-mHTT/GST-CaM binding, luminescence; 190,000 tested, 3.6% active; P42858;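 also: 0% = both proteins with DMSO and 100% = one protein alone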
* = called active by the depositor; . = no result given. This is one part of a sample in which hits are shown more often than they occur. Rule as the data show it: active = inhibition above about 50%; inactive = the rest.

SMILES | Pf apPOL block | mHTT-CaM PPI inh
CCCCC[C@@H](C)N1C[C@H](COCc2ccccc2)Oc2cc(N3CCC[C@@H]3CO)ccc2S1(=O)=O | -8 | 24
O=C(C1COc2ccccc2O1)N1CCc2c(nc(-c3ccccc3)[nH]c2=O)C1 (stereo unspecified) | -5 | 14
CCc1nn(-c2ccc(C)cc2)c(CC)c1C(=O)N1CCN(CC)CC1 | -2 | 16
CSc1ccc(N2CC(c3nnc(NC(=O)c4ccco4)o3)CC2=O)cc1 (stereo unspecified) | -2 | 65*
Cc1c(Cl)cccc1Nc1nc(-c2ccccn2)cs1 | 1 | 100*
Cc1cc2c(cc1C)NC(c1ccc(Cl)c(F)c1)C1=C(CC(C)(C)CC1=O)N2 (stereo unspecified) | 6 | 59*
COCOCCn1cc(CN2CCS(=O)(=O)N(Cc3ccc(-c4ccc(C)cc4)cc3)C(C)C2=O)nn1 (stereo unspecified) | -19 | -4
O=C(Cn1cnc([N+](=O)[O-])n1)Nc1cc(Oc2cccc(C(F)(F)F)c2)cc([N+](=O)[O-])c1 | -2 | 51*
Cc1ccnc(Nc2nc(-c3ccccn3)cs2)c1 | -1 | 100*
O=C(c1ccco1)N1CCCC2(CC(c3ccc(Cl)cc3)=CO2)C1 (stereo unspecified) | -6 | -15
COc1ccc(-c2cc(C(=O)NCc3ccc(C)o3)no2)cc1 | -1 | -3
CCOc1ccc(C(=O)N2CCc3cc(OC)c(OC)cc3C2COc2ccccc2OC)cc1 (stereo unspecified) | 1 | 73*
Oc1oc(-c2ccc(Br)cc2)nc1C=Nc1ccccc1Br | 6 | -6
CC1CCCCN1S(=O)(=O)c1ccc(C(=O)Nc2nc(-c3ccccn3)cs2)cc1 (stereo unspecified) | -9 | 100*
NS(=O)(=O)c1ccc(Nc2nc(-c3ccc(Cl)c(Cl)c3)cs2)cc1 | 1 | 100*
COc1ccc(OC)c(Nc2nc(C)nc3sc(C)cc23)c1 | -14 | 52*
O=C(NCCN1CCC(Cc2ccccc2)CC1)c1ccc2c(c1)NC(=O)C1CCCCN21 (stereo unspecified) | 2 | 97*
Cn1cc2c3c(cccc31)CN(C(=O)C1CCCC1)CC2 | -4 | 39
COc1ccc(N(C)C(=O)CNS(=O)(=O)c2cccs2)c(OC)c1 | 2 | 1
CCOc1ccc(Cl)cc1/C=C1/C(=O)ON=C1C | -9 | 30
CC(C)n1cc2cc(C(=O)N3CCN(Cc4ccccc4F)CC3)sc2c1 | 3 | 60*
CC(C)NC(=O)c1csc(COc2ccc(Cl)cc2)n1 | -9 | -5
O=C(Cc1ccccc1)NC1CCCCCC1 | -4 | -5
O=C(c1csc(-c2ccncc2)n1)N1CCC(N2CCCCC2)CC1 | -2 | -11
Cc1cccc(C2c3cccn3CCN2C(=O)CC(=O)NC(C)C)c1 (stereo unspecified) | 1 | 40
SMILES | Pf apPOL block | mHTT-CaM PPI inh
CC(C)(C)C(O)CCNC(=O)C=Cc1ccccc1 (stereo unspecified) | -6 | -11
CCS(=O)(=O)c1ccc(I)s1 | -4 | -5
COc1ccc(N=Cc2cc([N+](=O)[O-])ccc2O)cc1 | -3 | 11
O=C(Nc1cccc(F)c1)OCCCN1CCC2(CCC(c3ccccc3)CC2)C1 (stereo unspecified) | -3 | 50*
Cc1ccccc1C(=O)N1CCCC(c2ccnc(-c3ccccc3)n2)C1 (stereo unspecified) | -3 | -2
CCN1CCN(Cc2c(O)ccc3c2OC(=Cc2cc(Cl)cc4c2OCOC4)C3=O)CC1 | 8 | 55*
CC(C)(C)NC(=O)N1CCC(CNC(=O)c2ccco2)CC1 | -4 | -12
O=C(c1cc2n(n1)C(C(F)(F)F)CC(c1ccccc1)N2)N1CCCc2ccccc21 (stereo unspecified) | -16 | 3
Cc1ccc(C)n1-c1ccc(Cl)c(O)c1 | -1 | 96*
Cc1cc2nnc(C(N)=NO)c(C)n2n1 | -1 | .
O=c1[nH]c(Sc2cc(Cl)c3nsnc3c2[N+](=O)[O-])nc2ccccc12 | -3 | 23
COc1ccccc1/C=C1\C(=O)Nc2ccc(F)cc21 | 2 | 30
O=[N+]([O-])c1cc(S(=O)(=O)N2CCCCCC2)ccc1N1CCOCC1 | -1 | 18
Cc1nnc2n1CCN(C(=O)COc1ccc(Cl)cc1)C2 | -8 | -7
C=CCn1c(=N)c(C(=O)NC(C)c2ccccc2)cc2c(=O)n3ccccc3nc21 (stereo unspecified) | 4 | 10
CN(CC#CCC(O)(c1ccccc1)c1ccccc1)Cc1ccccc1 | -4 | 87*
O=C(Cn1ccc2c(=O)[nH]ccc21)Nc1cccc(Cl)c1 | 79* | 21
COc1ccc(C(CCN2CCOCC2)c2c(O)cc(OC)cc2OC)cc1 (stereo unspecified) | -8 | 6
CC(=O)c1cccc(N2COc3ccc(Cl)cc3C2)c1 | -6 | 22
CCCC(C)C(=O)Nc1ccc(Br)cc1 (stereo unspecified) | -4 | -14
O=C(c1cc2ccccc2o1)N1CCN(c2ccc(Cl)cc2[N+](=O)[O-])CC1 | 4 | 57*
Cn1nc(-c2ccncc2)nc2c(=O)n(C)c(=O)nc1-2 | 9 | 2
O=C(Nc1ccc(Cn2cnc(C(=O)NCc3ccc(F)cc3)c2)cc1)c1cccc(F)c1 | -9 | -13
O=C(Cc1ccccc1Cl)NCC1CCN(c2cc(-c3cccnc3)[nH]n2)CC1 | -5 | 13
Cc1cccc(CNC(=O)c2ccc3c(c2)n(C)c(=O)c2ccnn23)c1 | 6 | 58*
SMILES | Pf apPOL block | mHTT-CaM PPI inh
O=C1CC2(CCN(C(=O)Cc3cccc4ccccc34)CC2)Oc2ccccc21 | 4 | 18
CCC(=O)NCc1csc(C2CCN(C(=O)c3ccc(Cl)cc3)CC2)n1 | 0 | 3
CCn1c(/C=C/c2ccc3c(c2)OCO3)nc2ccc(I)cc2c1=O | -3 | 15
O=C(/C=C/c1ccccc1)Nc1c2c(nn1-c1ccc(F)cc1)CSC2 | -9 | 76*
CC(C)C(=O)N1CCc2ccc(NC(=O)c3ccccc3C(F)(F)F)cc2C1 | 88* | 14
CC(C(=O)Nc1nc2c(s1)CCCC2)n1nc(-c2ccc(F)cc2)ccc1=O (stereo unspecified) | -1 | 88*
Cc1ccccc1N1CCN(Cc2cc3c(cc2[N+](=O)[O-])OCO3)CC1 | 3 | 19
COc1nn(C)cc1C(=O)NCC(O)c1ccc(C)o1 (stereo unspecified) | 9 | -6
CCOc1cc(C2Nc3ccccc3NC3=C2C(=O)CC(c2cccs2)C3)cc(Cl)c1O (stereo unspecified) | -12 | 28
Cc1cccc(N2C(=O)NC(=O)/C(=C\c3c(C)n(C)c4ccccc34)C2=O)c1 | 7 | 22
COc1ccc(Br)cc1C(=O)N1CCN(c2ccc([N+](=O)[O-])cc2Cl)CC1 | -2 | 26
O=C(c1ccco1)N1CCCC2(CC(c3cccc(Cl)c3)=CO2)C1 (stereo unspecified) | -4 | 90*
CC(=O)c1c(-c2ccccc2)c2cc(Cl)ccc2[nH]c1=O | -4 | 32
O=C(C=Cc1cccs1)NC(=S)Nc1ccc(Cl)cc1 | -2 | .
